Screens: PubChem BioAssay, National Center for Advancing Translational Sciences (NCATS)
NPSR antagonist: qHTS Assay for Antagonists of the Neuropeptide S Receptor: cAMP Signal Transduction; CHO-NPSR cells, cAMP TR-FRET, antagonist mode; Potency, µM (doses to about 38.3 µM), actives largely listed as inhibitors; 220,000 tested, 1% active; AID 1461, 2008; further: nearly all actives have a fitted effect of over 50% in size
Target sequence (Q6W5P4 whole entry, looked up): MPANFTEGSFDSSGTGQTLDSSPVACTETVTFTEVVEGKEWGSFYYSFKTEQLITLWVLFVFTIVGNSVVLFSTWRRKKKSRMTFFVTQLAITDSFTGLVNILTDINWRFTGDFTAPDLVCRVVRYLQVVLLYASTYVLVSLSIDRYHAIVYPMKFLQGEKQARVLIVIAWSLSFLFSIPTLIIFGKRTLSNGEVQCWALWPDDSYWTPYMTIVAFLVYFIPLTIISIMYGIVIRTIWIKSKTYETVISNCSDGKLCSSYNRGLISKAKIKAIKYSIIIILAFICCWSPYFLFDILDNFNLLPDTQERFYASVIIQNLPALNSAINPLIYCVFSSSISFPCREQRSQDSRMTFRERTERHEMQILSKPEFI
ERK EGF block: qHTS Assay for Inhibitors of the ERK Signaling Pathway using a Homogeneous Screening Assay; Stimulation with EGF | HEK293-V1b, EGF-stimulated phospho-ERK AlphaScreen | Potency, µM (doses to about 11.5 µM), most hits filed as inhibitors | 130,000 tested, 0.41% active; further: nearly all actives have a fitted effect of over 55% in size
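HEK293 cells stably expressing V1b receptor, serum-reduced (1% FBS) overnight, got compound for 30 min at 37C, then 25 nM EGF for 5 min. Lysate phospho-ERK read by AlphaScreen SureFire; AC50 from Hill fits.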
HTT ATP protect: qHTS Multiplex Assay to Identify Dual Action Probes in a Cell Model of Huntington: Cytoprotection (ATP); PC12 HTT-Q103 induced, cytoprotection, ATP luminescence, 40 h; Potency, µM (doses to about 56.4 µM), hits mostly activators; 230,000 tested, 0.14% active; further: nearly all actives have a fitted effect of over 45% in size
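Compounds added alongside 100 nM tebufenozide, which induces toxic Q103 huntingtin exon 1-GFP in stable PC12 cells; surviving cells quantified by luminescent ATP measurement. Medium: phenol red-free DMEM, 5% equine and 5% calf serum.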
IMPase Li cell: qHTS Assay for Identifying the Cell-Membrane Permeable IMPase Inhibitors: Potentiation with Lithium; AID 1457, 2008; 210,000 tested, 0.35% active; CHO-M1 cells, IP1 TR-FRET (IP-One), carbachol + lithium; Potency, µM (highest dose often 59.4 µM), hits mostly inhibitors;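 further: IP1 builds up when IMPase is blocked and the TR-FRET signal falls; nearly all actives have a fitted effect of over 50% in size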
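Steps: plate 2000 CHO-M1 cells per well and culture 16–30 h; add compound and lithium; incubate 30 min, 37C; add d2-IP1 tracer and Eu cryptate anti-IP1 antibody in lysis buffer; read after 10 min at room temperature.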
HTT aggregate: qHTS Multiplex Assay to Identify Dual Action Probes in a Cell Model of Huntington: Aggregate Formation (GFP); PC12 HttQ103-GFP aggregates, Acumen cytometry, 40 h; Potency, µM (doses to about 46.1 µM), most hits filed as inhibitors; 220,000 tested, 1.1% active; further: nearly all actives have a fitted effect of over 60% in size
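Read-out: GFP aggregate count by laser scanning cytometer (488 nm excitation, 500-530 nm emission, 1–25 µm objects >6 SD above background). Cells: PC12, inducible HTTex1-Q103-GFP, 100 nM tebufenozide; compounds titrated.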
Numbers stand for hits; - = inactive; ? = inconclusive; . = no result shown; ! = repeats disagree; [ ] = remark or other dose. In the library only some 1.9% were active in any assay of this set; here they are far more common. The call rests on the fitted dose curve; in most records, active means well fitted curve in the direction sought with a large enough effect; inconclusive means small, poorly fitted or top-dose-only effect, or another doubt; inactive means no such curve, though single readings can be large; an effect the other way counts as inactive or inconclusive.

SMILES | NPSR antagonist | ERK EGF block | HTT ATP protect | IMPase Li cell | HTT aggregate
CCOP(=O)(Cc1cc(C(=O)CC)c(C)o1)OCC | - | - | . | . | 0.01µM
CC(C)=CCCC1(C)C=Cc2c(O)c3c(c(CC=C(C)C)c2O1)OC12C(=CC4CC1C(C)(C)OC2(C/C=C(/C)C(=O)O)C4=O)C3=O (stereo not given) | . | 16µM | - | - | .
CCNC(C)(C)[C@@H](SS)c1ccc(Br)cc1 | . | . | -[10 µM] | - | .
CN1CCC[C@@H]1c1cccnc1.O=C(O)c1ccccc1O.O=C([OH2+])c1ccccc1O.O=C([OH2+])c1ccccc1O.[Mn] | . | . | -[10 µM] | - | .
CC/C(=C(\c1ccc(O)cc1)c1ccc(OCCN(C)C)cc1)c1ccccc1 | 10µM | - | . | . | .
Cc1cc(C)cc(N2C(=O)NC(=O)/C(=C\c3cccn3-c3ccccc3)C2=O)c1 | - | ? | -[10 µM] | - | 28µM
COc1cccc2c1C(=O)c1c(O)c3c(c(O)c1C2=O)C[C@@](O)(C(=O)CO)C[C@@H]3O[C@H]1C[C@H](N)[C@H](OC2CCCCO2)[C@H](C)O1 (stereo not given in full) | . | . | - | . | 4µM
Cc1occc1C(=O)Nc1nnc(C(F)(F)F)s1 | - | . | - | - | 35µM
COc1ccc(N2C(=O)/C(=C/c3cccs3)C(=O)NC2=S)cc1 | ? | - | -[10 µM] | . | -[9.22 µM]
C[C@]12O[C@H](C[C@]1(O)CO)n1c3ccccc3c3c4c(c5c6ccccc6n2c5c31)CNC4=O | . | . | - | . | 1.6µM
CC[C@H](CO)NC(=O)[C@H]1C=C2c3cccc4[nH]cc(c34)C[C@H]2N(C)C1 | . | . | - | . | .
COC(C(=O)C(O)C(C)O)C1Cc2cc3cc(OC4CC(OC5CC(O)C(OC)C(C)O5)C(OC(C)=O)C(C)O4)c(C)c(O)c3c(O)c2C(=O)C1OC1CC(OC2CC(OC3CC(C)(O)C(OC(C)=O)C(C)O3)C(O)C(C)O2)C(O)C(C)O1 (stereo not given) | . | . | - | . | 0.18µM
O=C(O)CCCCC1SCC2NC(=O)NC21 (stereo not given) | - | - | 13µM! | - | -[9.22 µM]
Cc1cc(C)cc(N2C(=O)NC(=O)/C(=C\c3cccn3-c3ccc(Cl)cc3)C2=O)c1 | 5µM | . | - | - | -
C[C@@H]1OC(OC2C(OC3CC[C@@]4(C)C5CC=C6C7CC(C)(C)CC[C@@]7(C(=O)O)CCC6(C)C5(C)CCC4[C@]3(C)CO)OCC(O)C2O)C(O)C(O)C1O (stereo not given in full) | . | 28µM | . | - | .
O=C1NC(=O)N(c2ccccc2)C(=O)/C1=C/c1ccc(Sc2ccccc2)o1 | 10µM | - | - | - | -
CN1C[C@@H](CNC(=O)OCc2ccccc2)C[C@H]2c3cccc4c3c(cn4C)C[C@@H]21 | . | . | -[1.9 µM] | . | .
CC(C)=CCCC1(C)C=Cc2c(O)c3c(c(CC=C(C)C)c2O1)OC12C(=CC4CC1C(C)(C)OC2(C/C=C(/C)C(=O)O)C4O)C3=O (stereo not given) | . | - | . | - | .
c1ccc2c(CNC3CCCCC3)c[nH]c2c1 | - | . | - | - | 11µM
C[C@H](N[C@@H](C)CCc1ccccc1)[C@H](O)c1ccc(O)cc1 | . | . | -[1.9 µM] | . | .
Oc1cc(Cl)ccc1Oc1ccc(Cl)cc1Cl | . | . | 7.1µM | - | .
C=C(CO)CC1CC(O)[C@]2(C)OC3CC4OC5C[C@]6(C)O[C@]7(C)CCC8OC9C[C@]%10(C)OC%11C(C)=CC(=O)OC%11CC%10OC9C[C@@H](C)C8OC7CC6O[C@]5(C)C/C=C\C4OC3CC2O1 (stereo not given in full) | ? | - | -[10 µM] | - | -[9.22 µM]
COC(=O)[C@]1(C)CC[C@@]2(C)CC[C@@]3(C)C4=CCc5c(cc(O)c(O)c5C)[C@]4(C)CC[C@@]3(C)C2C1 (stereo not given in full) | . | - | . | - | .
Oc1ccc([C@H](O)C2CCCCN2)cc1O (stereo not given in full) | . | . | . | - | .
C[C@@H]1O[C@@H](O[C@H]2C[C@@H](O)[C@]3(CO)[C@H]4[C@H](O)C[C@]5(C)[C@@H](C6COC(=O)C6)CC[C@]5(O)[C@@H]4CC[C@]3(O)C2)[C@H](O)[C@H](O)[C@H]1O (stereo not given in full) | - | . | . | - | -
SMILES | NPSR antagonist | ERK EGF block | HTT ATP protect | IMPase Li cell | HTT aggregate
CC1=C(O)C(=O)C=C2C1=CC=C1[C@]2(C)CC[C@@]2(C)C3C[C@](C)(C(=O)O)CC[C@@]3(C)CC[C@@]12C (stereo not given in full) | . | 16µM | . | - | .
Oc1ccc(Cl)cc1Cl | . | . | - | - | .
CC(=O)[O][Hg][c]1ccccc1 | . | 14µM | - | - | 1.6µM
C[C@]12CC[C@H](O)C[C@@H]1CC[C@H]1[C@H]2CC[C@]2(C)[C@H](C(=O)CO)CC[C@@H]12 | . | . | -[1.9 µM] | . | .
COc1ccc(N2C(=O)/C(=C/C=C/c3ccccc3[N+](=O)[O-])C(=O)NC2=S)cc1 | 10µM | - | - | - | -
CN[C@@H]1C[C@@]2(C)O[C@@H]([C@@H]1OC)n1c3ccccc3c3c4c(c5c6ccccc6n2c5c31)C(=O)NC4 | . | . | - | - | .
CC(=O)/C=C/c1ccccc1 | . | . | - | - | .
O=C1C[C@@H]2OCC=C3CN4CC[C@]56c7ccccc7N1[C@H]5[C@@H]2[C@H]3C[C@@H]46 | . | . | - | . | .
CN(Cc1c[nH]c2ccccc12)C1CCCCC1 | - | - | . | - | -
CCOP(=O)(Cc1ccc(C(=O)CC)o1)OCC | - | - | -[10 µM] | . | -[9.22 µM]
O=S(=O)(NCCO)c1cc[c]([Sb])cc1 | . | . | . | - | .
Cc1cccc(N2C(=O)NC(=O)/C(=C\c3cnc(-c4ccccc4)nc3)C2=O)c1 | - | - | -[10 µM] | - | -
c1ccc2c(CN3CCCCCCC3)c[nH]c2c1 | - | . | - | - | 13µM
CC(C)[C@H]1C(=O)N2CCC[C@@H]2[C@]2(O)O[C@@](NC(=O)[C@H]3C=C4c5cccc6[nH]cc(c56)C[C@H]4N(C)C3)(C(C)C)C(=O)N12 | . | . | - | . | .
C=C(C=O)CC1CC(O)[C@]2(C)OC3CC4OC5C[C@]6(C)O[C@]7(C)CCC8OC9C[C@]%10(C)OC%11C(C)=CC(=O)OC%11CC%10OC9C[C@@H](C)C8OC7CC6O[C@]5(C)CC5OC5C4OC3CC2O1 (stereo not given in full) | ? | 35µM | -[10 µM] | - | -[9.22 µM]
c1ccc2c(c1)OC[C@@H](C1=NCCN1)O2 | . | - | 5µM! | - | .
CCN1/C(=C\C=C\C2=[N+](CC)c3ccccc3C2(C)C)C(C)(C)c2ccccc21 | 16µM | . | - | - | 0.56µM
COc1cc(/C=C/[N+](=O)[O-])ccc1O | ? | ? | . | - | 25µM
